Results published in PubChem BioAssay (NCI).
About 83,000 compounds went through this panel and 20% of them were active in at least one assay; those are over-represented in the sample as a whole.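 In brief: 96-well plates, 48 h treatment, single concentration, percent growth endpoint.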 A number with no mark means an inactive call. Calls of active or inactive are those of the source. The calls were made as follows: active = growth percent below 10; inactive = the rest.

Tested on: UO-31 renal
Test: NCI-60 one-dose screen, 48 h (100 = growth as untreated, 0 = no growth, -100 = all killed)
Conditions: 10 µM

Question: How did the growth turn out when `CCN(CC)CCNc1ccc(CO)c2oc3cc(Cl)ccc3c(=O)c12` was run?
Answer: The growth was 54.4%.

Question: How did the growth turn out when `O=C(O)C(SC(C(=O)O)c1ccccc1)c1ccccc1` (stereo not given) was run?
Answer: The growth was 87.6%.

Question: `COc1ccc(-c2nc3ccccn3c2-c2nnc(-c3cc(OC)c(OC)c(OC)c3)o2)cc1` was tested. Which growth did it give?
Answer: Its growth is 77.7%.

Question: How did the growth turn out when `N#Cc1c(C#N)c(SSc2c(C#N)c(C#N)c(N)n2-c2ccccc2)n(-c2ccccc2)c1N` was run?
Answer: Its growth is 81.2%.

Question: Which growth does the source give for `Cc1ccc(-c2nc(/C=C3/C(=O)N(C)c4ccc(F)cc43)c3ccccn23)cc1` here?
Answer: The growth was 85.8%.

Question: With `CCN(CC)CCSCCCNc1c2ccc(Cl)cc2nc2ccc(OC)cc12` as the compound, how does the growth read?
Answer: Its growth is -29.1% (active).

Question: How did the growth turn out when `CN1CC[C@@H](c2c(O)cc(O)c3c(=O)cc(-c4ccccc4Cl)oc23)[C@@H](O)C1` was run?
Answer: Its growth is -5.67% (active).

Question: How did the growth turn out when `NC1=NC(=O)C(c2ccccc2)(c2ccccc2)S1` was run?
Answer: The growth was 73.9%.

Question: For `CCc1ccc2c(c1)N(CCO)C1=C(C(=O)OC1)C2c1ccccc1` (stereo not given), which growth is on record?
Answer: Its growth is 88.9%.

Question: How did the growth turn out when `Cc1cccc2c(NCCN(C)C)c3cccc(C(=O)NCCN(C)C)c3nc12` was run?
Answer: The growth was -67.6% (active).

Question: `CCCN(CCC)CCC(O)c1cc2c(c3ccccc13)CCCC2` (stereo not given) was tested. Which growth did it give?
Answer: The growth was 71.4%.

Question: With `COc1ccc2c(c1)/C(=C\c1c[nH]c3ccc(OC)cc13)C(=O)N2` as the compound, how does the growth read?
Answer: The growth was 46.8%.

Question: `Nc1ccn(C2CC(O)C(CO)O2)c(=O)n1` (stereo not given) was tested. Which growth did it give?
Answer: The growth was 96.4%.

Question: How did the growth turn out when `COc1cccc(C2C3=C(COC3=O)N(CCO)c3cc(OC)ccc32)c1` (stereo not given) was run?
Answer: Its growth is 50.4%.

Question: With `C=C(C(=O)c1ccccc1)C(NC(C)(C)C)c1ccccc1` (stereo not given) as the compound, how does the growth read?
Answer: Its growth is -51.7% (active).
